GDH-TPI counter-1: GDH-TPI coupled enzyme inhibition counter-screen; inhibition, % at 4.8 µM; hit rate 1.2% among 360,000; GDH-TPI coupled enzyme counterscreen, NADH absorbance; in the data active = inhibition above about 30%;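 also: 0% = DMSO wells and 100% = wells lacking the enzyme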
Mtb betalactam: beta-lactam sensitization of Mtb H37Rv. hit rate 0.27% among 330,000. AID 434955. inhibition, % at 25 µM. M. tuberculosis H37Rv growth with meropenem, percent inhibition; call rule not given here;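 also: growth measured after seven days incubation then overnight dye step; 0% = bacteria only wells and 100% = bacteria with antibiotic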
FBA Mtb inh: inhibits M. tuberculosis FBA enzyme | AID 588726 | purified M. tuberculosis FBA, fluorescence read-out | P9WQA3 | hit rate 2.3% among 360,000 | inhibition, % at 1 µM;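 also: 0% = vehicle and 100% = reference inhibitor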
Target sequence (P9WQA3 whole entry, looked up): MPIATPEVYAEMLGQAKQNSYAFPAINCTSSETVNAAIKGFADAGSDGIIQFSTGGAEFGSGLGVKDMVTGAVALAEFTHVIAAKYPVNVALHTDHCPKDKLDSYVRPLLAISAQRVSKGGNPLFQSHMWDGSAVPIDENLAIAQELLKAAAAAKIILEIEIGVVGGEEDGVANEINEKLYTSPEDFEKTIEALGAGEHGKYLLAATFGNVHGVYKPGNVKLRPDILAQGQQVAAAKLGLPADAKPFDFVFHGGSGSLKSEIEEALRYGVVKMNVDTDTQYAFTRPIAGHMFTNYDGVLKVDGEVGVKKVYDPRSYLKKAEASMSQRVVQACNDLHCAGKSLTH
CCHFV vOTU inh: CCHFV vOTU protease inhibition; inhibition, % at 11.5 µM; hit rate 0.55% among 370,000; AID 651958; Pep-AMC fluorescence; in the data active = inhibition above about 30%; also: 0% = vehicle wells with enzyme and 100% = no enzyme wells
MazEF act: increases E. coli MazEF RNase cleavage of RNA | P0AE70 | FAM/BHQ RNA-DNA oligo cleavage fluorescence, 5 h | activation, % at 20 µM | hit rate 0.32% among 350,000 | AID 504720; in the data active = activation above about 50%
Target sequence (P0AE70 whole entry, looked up): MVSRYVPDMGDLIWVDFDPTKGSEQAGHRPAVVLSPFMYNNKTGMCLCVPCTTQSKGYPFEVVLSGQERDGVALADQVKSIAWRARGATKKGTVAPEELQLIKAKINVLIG
Mtb FBA confirm: Mtb FBA inhibition, confirmed | inhibition, % at 1 µM | AID 651616 | shares compounds with FBA Mtb inh | purified M. tuberculosis FBA, fluorescence read-out | hit rate 78% among 5,600;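 also: 0% = vehicle wells and 100% = reference inhibitor wells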
GDH-TPI counter-2: inhibits GDH-TPI coupling enzymes, flagging Mtb FBA hits. inhibition, % at 1 µM. hit rate 81% among 5,600. shares compounds with FBA Mtb inh. AID 652141. GDH-TPI coupled enzyme counterscreen, fluorescence; in the data active = inhibition above about 10%
GDH-TPI dose: GDH-TPI dose response counter-screen for Mtb FBA; IC50, µM; shares compounds with FBA Mtb inh; hit rate 79% among 170; GDH-TPI coupled enzyme assay, fluorescence, artifact counterscreen; AID 652145; call rule not given here
* hit, by the source's call; · = no result given; + = active, no number. Rows were chosen to be rich in hits. Some 4% of all compounds tested hit in one or more screens of this group. Rule as the data show it, unless noted: active = inhibition above about 27%; inactive = the rest.

SMILES	GDH-TPI counter-1	Mtb betalactam	FBA Mtb inh	CCHFV vOTU inh	MazEF act	Mtb FBA confirm	GDH-TPI counter-2	others
C=CCNc1nc(NCc2ccc(N(C)C)cc2)c2sc(-c3ccccc3)cc2n1	26	·	4	15	·	·	·
CC1CCCCC1N(C(=O)c1cc(C2CC2)on1)C1CCCCC1 (stereo not given)	·	·	·	12	·	·	·
COc1cccc2[nH]c(C(=O)NCc3ccccc3)cc12	1	0	68*	-7	12	74*	73*
COC(=O)c1ccc(NC2CC(=O)N(c3ccccc3C)C2=O)cc1 (stereo not given)	-4	-1	1	13	6	·	·
CC1CCCCN1Cc1c(O)ccc2c(=O)c(-c3nc4ccccc4s3)coc12 (stereo not given)	17	-9	0	3	-2	·	·
C(=N\N1CCOCC1)/c1cn(-c2ccccc2)nc1-c1ccccc1	3	3	0	-12	0	·	·
CC(C#N)(NC(=O)COC(=O)c1ccccc1NCCO)C1CC1 (stereo not given)	11	-8	99*	-104	6	52*	39*
Oc1ccc(CN2CCCCC2)c2cccnc12	-3	89	-4	-20	2	·	·
COC(=O)[C@]12C[C@H](CC(=O)NCCCN3CCCC3=O)C(=O)N(Cc3cccc4ccccc34)C1=C[C@H](C(C)(C)C)O[C@@H]2C	·	·	·	12	·	·	·
O=C(O)CC/C(=N/NC(=O)c1cn(-c2ccccc2)nc1-c1ccccc1)C(=O)O	2	1	31*	-7	-8	66*	64*
Cc1ccc(C(=O)N2CCN(c3ccc(N4CCOCC4)nn3)CC2)cc1	-6	0	37*	-39	4	+	+
COc1ccc(C=NNc2nc3ccccc3s2)cc1	23	·	0	11	14	·	·
CN(C)S(=O)(=O)c1ccc2nc(NC(=O)c3cccs3)sc2c1	30	10	10	20	-2	·	·
CC(C)(CNC(=O)c1cc(-c2ccc(Cl)s2)nc2ccccc12)N1CCOCC1	19	34	62*	-13	-6	12	9	GDH-TPI dose=2.9*
CCCCCCCCN1CCS(=O)(=O)N(Cc2ccccc2)C(C(=O)OC)C1 (stereo not given)	·	·	·	19	·	·	·
COC(=O)[C@]12C[C@H](CC(=O)N3CCC(c4ccccc4)CC3)C(=O)N(CCc3ccc(OC)c(OC)c3)C1=C[C@H](C(C)C)O[C@@H]2C1CC1	·	·	·	15	·	·	·
C[C@@H]1CCN(C2CC2)S(=O)(=O)c2ccc(N3CCC[C@@H]3CO)cc2O1	·	·	·	-2	·	·	·
COc1ccc(OC)c(N)c1	9	-1	-1	3	-4	·	·
CC(C)OC(=O)c1c(N)n(Cc2ccco2)c2nc3ccccc3nc12	-14	3	43*	-71	18	131*	98*
COc1ccc2oc(C(=O)OCC(=O)Nc3ccc(C(=O)N(C)C)cc3)c(C)c2c1	9	-21	28*	-6	7	44*	44*
Cc1noc(NS(=O)(=O)c2ccc(NC(=O)c3ccc(OC(C)C)cc3)cc2)c1C	-2	37	-3	7	1	·	·
CCOC(=O)COc1ccc2c(c1)C(=O)CC(C)(C)O2	20	66	48*	-150	-2	23	6	GDH-TPI dose=2.9*
Cc1nc(-c2ccccc2)sc1-c1ccn[nH]1	13	15	110*	-56	2	33*	24*
CN1C(=O)c2cc(NC(=O)Cc3ccccc3)ccc2OC[C@H]2O[C@H](CC(=O)O)CC[C@H]21	·	·	·	-3	·	·	·
CC(=O)N1CCc2cc(S(=O)(=O)NCCC(=O)N3CCN(c4ccccn4)CC3)ccc21	8	-3	54*	-3	0	67*	49*
SMILES	GDH-TPI counter-1	Mtb betalactam	FBA Mtb inh	CCHFV vOTU inh	MazEF act	Mtb FBA confirm	GDH-TPI counter-2	others
COc1ccc(CN2CCC(CNC(=O)Nc3ccc(C)c(F)c3)CC2)cc1	·	·	·	0	·	·	·
CCCCOc1ncnc2c1[nH]c1ccc(C)cc12	-4	-7	38*	-1	0	-7	-4
COc1ccc(N(C)C(=O)CCC(=O)Nc2ccc3nc(N4CCOCC4)cc(C)c3c2)c(OC)c1	6	4	14	-51	-8	·	·
CCCCCc1cccc2[nH]cc(-c3ccccc3)c12	·	·	·	4	·	·	·
CCOC(=O)c1c(-c2ccc(Cl)cc2)cn2ccccc12	24	-7	64*	-6	3	+	172*
Cc1ccn2cc(CCNC(=O)CC(C)(C)C)nc2c1	-2	-20	27*	-1	0	45*	29*
C=C(C)C#CCNCc1ccccc1	·	·	·	3	·	·	·
COc1ccc(-c2cc3c(=O)n(CC(=O)NCCN4CCCC4)nc(C)n3n2)cc1	-8	0	32*	11	11	63*	54*
CN(C)S(=O)(=O)c1cccc(-c2cn3ccccc3n2)c1	3	2	8	-2	3	·	·
Cc1cc(OC(C)C(=O)NCCCn2ccnc2)c2c(C)cc(=O)oc2c1 (stereo not given)	0	1	96*	-49	-2	+	+
CC(C)c1cc(NCCCN2CCOCC2)n2c(nc3ccccc32)c1C#N	6	1	51*	-28	-3	169*	129*
O=C(CSc1nc2ccccc2nc1N1CCOCC1)N1CCN(c2cccc(C(F)(F)F)c2)CC1	·	·	·	18	·	·	·
COc1ccc(-n2c(N)c(C(=O)NCc3ccco3)c3nc4ccccc4nc32)cc1	32*	2	98*	-63	-3	44*	41*
COc1ccccc1[C@H]1C(c2cccc(C)c2)=NN(c2ccccc2)[C@@H]1CO	20	·	44*	-46	-3	108*	114*
CCN1CCCC1Cn1cnc2c([nH]c3ccc(C)cc32)c1=O (stereo not given)	20	-9	37*	-25	10	60*	37*
Cc1cc(=O)oc2cc(OCC(=O)N3CCC(C(=O)O)(c4ccccc4)CC3)ccc12	13	-6	28*	4	-3	19	26*
CCOC(=O)CN1C(=O)C(CC)Oc2ccccc21 (stereo not given)	-1	15	0	2	1	·	·
CC1OC(OC2C(Oc3c(-c4ccc(O)cc4)oc4cc(O)cc(O)c4c3=O)OC(COC3O[C@@H](C)[C@H](O)[C@@H](O)C3O)C(O)C2O)C(O)C(O)C1O (stereo not given in full)	22	0	-1	2	0	·	·
C=CC[C@@]1(c2ccc(Br)cc2OC)Oc2ccccc2-c2nccnc21	·	·	·	-12	·	·	·
CCOc1ccc(-n2c(COc3ccc(Cl)cc3)nnc2SCC(=O)Nc2ccc(OCc3ccccc3)cc2)cc1	·	·	·	1	·	·	·
CC/C(C)=N/N1C(=O)c2ccccc2NC1(C)CC (stereo not given)	9	-8	38*	-42	5	115*	127*
O=C(N/N=C/c1ccc(Br)o1)c1cccnc1	16	-3	1	-14	2	·	·

High-throughput results deposited in PubChem by several laboratories.
